In the supplement of paper PMC7156485:
± gives the standard deviation of the averaged measurements.

The compounds below were run on HCC1569 (assay: cell number relative to DMSO (% of DMSO); higher = more cells (less growth inhibition / toxicity)). Settings: concentration: 10 µM; 24 h.
Procedure, shortened: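 HCC1569 and TDF cells (800 per well, 384-well plates, RPMI with 10% FBS) were treated with compounds at 10 µM for 24 h at 37 °C, in triplicate. Cells were fixed in 3.7% formaldehyde and stained with a rabbit anti-H1.0 antibody, an AlexaFluor 647 secondary and DAPI; six fields per well were imaged at ×10. H1.0 nuclear intensity or cell number is expressed as percent of the plate DMSO control, taking the median of replicates. HCC1569 values were smoothed for positional effects.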
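Note: TDF denotes transformed human dermal fibroblasts of mesenchymal origin.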

SMILES	cell number
Cl.Cl.OCCN1CCN(CCC=C2c3ccccc3Sc3ccc(C(F)(F)F)cc32)CC1 [cis-(Z)-Flupenthixol dihydrochloride]	86.1
CCC(C(=O)C(C)C(O)C(C)CCc1ccc(C)c(O)c1C(=O)[O-])C1OC(CC)(C2CCC(O)(CC)C(C)O2)CC1C.[Na+] (stereo not given) [Lasalocid A]	79.3
O=C(O)CNC(=O)C(=O)O [2-(carboxymethylamino)-2-oxoacetic acid]	103
COc1cc2nccc(Oc3ccc(NC(=O)Nc4ccc(F)cc4F)c(F)c3)c2cc1OC	74.9
COC1(C2=NCCN2)COc2ccccc2O1.Cl (stereo not given)	104
O=c1cc(N2CCOCC2)oc2c1ccc1ccccc12 [NU 7026 - 2-(4-Morpholinyl)-4H-naphthol[1,2-b]pyran-4-one]	96
CCCCCCCCCCCCCCCC(=O)C(F)(F)F	103
NC(=O)c1ccc(-c2nc(-c3ccc4c(c3)OCCO4)c(-c3ccccn3)[nH]2)cc1 [Casein Kinase I Inhibitor, D4476]	92.2
Cl.NCCS [Cysteamine hydrochloride]	101
CNCCC(Oc1ccccc1OC)c1ccccc1.Cl (stereo not given) [Nisoxetine.HCl]	105
CN(C)CCN1C(=O)c2ccccc2N(C)c2ccccc21 [Dibenzepine]	102
Cc1cccc(C)c1OCC(N)C(C)C.I (stereo not given)	103
OCC1OC(Oc2ccc(O)cc2)C(O)C(O)C1O (stereo not given) [Arbutin]	99.6
CNC1(C)C2CCC(C2)C1(C)C.Cl (stereo not given) [Mecamylamine hydrochloride]	106
CCCCCCC=CC=CCCCCCCCC(=O)O [9(Z), 11(Z)-octadecadienoic acid]	99.8
O=C(CCCN1CCC(O)(c2cccc(C(F)(F)F)c2)CC1)c1ccc(F)cc1 [Trifluperidol]	100
CCCCC=CCCCCCCCC(=O)O [9(E)-Tetradecenoic acid]	98.8
CCOc1ccc2ccc(=O)oc2c1 [7-ethoxy-2H-chromen-2-one]	99.7

SMILES	cell number
O=C(O)CCCC(O)C=CC=CC=CC(O)CC=CCCCCCO (stereo not given) [20-Hydroxy-leukotriene B4]	100
c1ccc2c(Cc3c[nH]c4ccccc34)c[nH]c2c1 [Diindolylmethane]	100.67 ± 0.0078
COc1cc2c(c(OC)c1OC)-c1c(cc3c(c1OC)OCO3)CC(C)C(C)(O)C2OC(=O)c1ccccc1 (stereo not given) [Schisantherin A]	106
CN(C)NN=C1N=CN=C1C(N)=O [Dacarbazine]	102
O=C(Nc1ccc(N2CCOCC2)c(S(=O)(=O)Nc2ccccc2Cl)c1)c1ccncc1 [Chk2 Inhibitor]	98.5
CSc1nc(N)c2ncn(C3OC(COP(=O)([O-])OP(=O)([O-])OP(=O)([O-])[O-])C(O)C3O)c2n1.[Na+].[Na+].[Na+].[Na+] (stereo not given) [2-Methylthioadenosine triphosphate tetrasodium]	102
CCOP(=O)(OCC)C(=Cc1cc(C(C)(C)C)c(O)c(C(C)(C)C)c1)P(=O)(OCC)OCC	90.7
C=C1C(=CC=C2CCCC3(C)C2CCC3C(C)C=CC(O)C2CC2)CC(O)CC1O (stereo not given) [Calcipotriene]	97.8
C[C@]12CCC(=O)C=C1CC[C@@H]1[C@@H]2[C@@H](O)C[C@@]2(C)[C@H]1CC[C@]2(O)C(=O)COC(=O)CCC(=O)[O-].[Na+]	96.3
CC(C)(C)c1nc2c3cc[nH]c(=O)c3c3cc(F)ccc3c2[nH]1 [JAK Inhibitor I]	99.8
O=C(O)c1cn(-c2ccc(F)cc2)c2cc(N3CCNCC3)c(F)cc2c1=O [Sarafloxacin]	105
N#CC(=Cc1ccc(O)c(O)c1)C(=O)NCc1ccccc1 [Tyrphostin AG 490]	94.5
CC(CS)C(=O)N1CCCC1C(=O)O (stereo not given) [Captopril]	98.4 ± 2.9
CCCN(CCC)C(=O)C(CCC(=O)O)NC(=O)c1ccccc1 (stereo not given) [Proglumide]	109
O=C(O)CCCC=CCC1C(O)CC(O)C1C=CC(O)COc1cccc(Cl)c1.[Na] (stereo not given)	99.8
CC(C)CCNC(=O)C(CC(C)C)NC(=O)C1OC1C(=O)O (stereo not given)	106
CC12CCC3c4ccc(O)cc4CCC3C1CC(O)C2O (stereo not given) [Estriol]	98.5
